ELG1 DNA repair: ELG1-dependent DNA repair inhibition; 2.3% of 330,000 active; AID 504467; Potency, µM (highest dose often 46.1 µM), actives largely listed as inhibitors; HEK293T ELG1-luciferase reporter, luminescence, 16 h; DNA damage induced by 5-fluorouridine; further: nearly all actives have a fitted effect of over 55% in size
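Reporter activity after DNA damage by 5-fluorouridine is monitored. Compound-treated cells incubate 16 hr at 37 °C, then ONE-Glo is added for 30 min before luminescence reading.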
Sfp inh: inhibitors of Bacillus subtilis Sfp phosphopantetheinyl transferase | Q9F4F7 | Biochemical Sfp PPTase activity, qHTS | Potency, µM, most hits filed as inhibitors | 3.5% of 310,000 active;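 further: the enzyme is Sfp with the accession as filed and its product quenches rhodamine fluorescence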
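Compounds were incubated with enzyme (final 15 nM) for 15 min at room temperature before substrate addition started the reaction. Fluorescence at 525 nm excitation, 598 nm emission was recorded immediately and after 30 minutes.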
Giardia kill: kills Giardia lamblia; AID 540267; 0.15% of 340,000 active; Giardia lamblia trophozoite viability; activity change, % at 7.66 µM, hits read low; in the data active means activity change below about -80%; inconclusive means between about -30% and that limit;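 further: parasites exposed to compound for two days anaerobically before the ATP read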
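Viability, read as ATP luminescence: trophozoites at 100 cells/well, compound added, 48 hrs anaerobic at 37 deg C, then 15-30 min room-temperature development before reading.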
Coupling enz: counter-screen for Giardia aldolase inhibitors: coupling enzyme system | coupling enzyme system counterscreen, AmpLite Red fluorescence | activity change, negative = inhibition, % at 58.2 µM, hits read low | 0.67% of 290,000 active | AID 2472; in the data active means activity change below about -30%
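Counterscreen of the coupled detection system alone, without aldolase: glyceraldehyde-3-phosphate coupling enzymes plus AmpLite Red readout. Compounds at 57.5 uM final, 10 min RT preincubation, 20 min RT reaction, fluorescence 525/598 nm.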
Each line names hits and unclear results; the compound was inactive in the other large screens. This is a sample that favours compounds with a hit; in the whole collection about 5.5% have one here. Unless noted, the call rests on the fitted dose curve; in most records, active means well fitted curve in the direction sought with a large enough effect; inconclusive means small, poorly fitted or top-dose-only effect, or another doubt; inactive means no such curve, though single readings can be large; an effect the other way counts as inactive or inconclusive.

CCc1cc2cc(C)ccc2nc1SCC(=O)NC1CCCC1	none
S=c1[nH]nc(COc2ccccc2)n1/N=C/c1ccc(Cl)cc1Cl	none
Clc1ccc(-c2nnc(-c3ccccc3Cl)o2)cc1	ELG1 DNA repair inconclusive, Sfp inh 70.8µM
CCCNC(=O)Cn1sc2nc(C)cc(C)c2c1=O	Sfp inh 1.8µM
CCOc1c(C)cnc2c1c(=O)n(Cc1ccccc1F)c(=O)n2C	none
Cc1cc(C(=O)NCCCN2CCN(c3cc(Cl)ccc3C)CC2)n(-c2ccccc2)n1	ELG1 DNA repair inconclusive
CCN(CC)CCNC(=O)c1ccc(NC(=O)c2ccc(Cl)c(S(=O)(=O)N3CCCCCC3)c2)cc1	ELG1 DNA repair inconclusive, Sfp inh 50µM
COCCn1c(=S)[nH]c2cc(C(=O)N3CCN(c4cccc(Cl)c4)CC3)ccc2c1=O	ELG1 DNA repair inconclusive
CC1CN(CCCCOc2ccc(C(C)C)cc2)CC(C)O1 (stereo not given)	none
CC(C)c1ccc(C(=O)CSc2ncn[nH]2)cc1	ELG1 DNA repair inconclusive, Sfp inh 56µM
CCN1CCN(CCOCCOc2ccccc2-c2ccccc2)CC1	Sfp inh 50.1µM (no result: Giardia kill)
CCOC(=O)c1c(NC(=S)Nc2ccc(OCC)cc2)sc2c1CCN(C)C2	ELG1 DNA repair inconclusive, Sfp inh 15.8µM
Cc1ccccc1C(=O)N[C@H](C(=O)OCC(=O)NC1CC1)C(C)C	none (no result: Sfp inh, Coupling enz)
Cc1ccc(C)c(OCCn2cc(/C=C(\C#N)C(=O)NCC3CCCO3)c3ccccc32)c1 (stereo not given)	ELG1 DNA repair 16.4µM, Sfp inh inconclusive
CN(C)c1ccc(C(=O)/C=C/c2cccnc2)cc1	ELG1 DNA repair inconclusive
COc1cc2c(cc1OC)[C@@H]1O[C@](CCCCN3C(=O)c4ccccc4C3=O)(C2)Oc2cc(C)n(-c3ccccc3)c(=O)c21	none (no result: ELG1 DNA repair, Giardia kill)
Cc1ccc(NS(=O)(=O)c2cc3c4c(cccc4c2)C(=O)NC3=O)cc1C	ELG1 DNA repair 16.4µM
COc1cc2c(-c3ccc(O)cc3)nc3c(c(C)nn3-c3ccccc3)c2cc1OC	ELG1 DNA repair 9.2µM, Sfp inh inconclusive
CCN1CCN(C(=S)c2ccc(Br)cc2)CC1	Sfp inh 14.1µM (no result: Coupling enz)
COc1cccc(NC(=O)CN2CCSc3ccccc32)c1	Sfp inh 63.1µM
CCC(=O)C1CCCN(C(=O)CCc2nnc(C3(c4ccc(Cl)cc4)CCC3)o2)C1 (stereo not given)	ELG1 DNA repair inconclusive (no result: Coupling enz)
O=[N+]([O-])c1c(NCCCO)cc(SCc2ccco2)c2nonc12	Sfp inh 22.4µM
O=C(Nc1ccc(N2CCN(C(=O)c3ccccc3F)CC2)cc1)c1cncc(Br)c1	ELG1 DNA repair 3.7µM (no result: Coupling enz)
c1ccc2nc3c(nc2c1)CCc1nonc1-3	none
O=C(O)c1ccc2nc(-c3ccccc3)sc2c1	ELG1 DNA repair inconclusive
CCOc1ccc(OCCC(=O)NNC(=O)c2cc(OC)c(OC)c(OC)c2)cc1	ELG1 DNA repair inconclusive (no result: Sfp inh, Coupling enz)
O=C(CN1CC(=O)Oc2ccccc21)OCC(=O)c1ccccc1	Sfp inh inconclusive
FC(F)(F)c1nc(-c2cccs2)ncc1-c1nnnn1-c1ccc(Cl)cc1	ELG1 DNA repair 21µM
COc1ccc(C(=O)CC(Nc2ccc([N+](=O)[O-])cc2)c2ccc(OC)cc2)cc1 (stereo not given)	none
Cc1cc(N/N=C/c2cccc(Br)c2)nc2ccccc12	ELG1 DNA repair inconclusive, Sfp inh 20µM
COCCN(Cc1cc2cc(C)ccc2n2nnnc12)C(=S)Nc1ccc(C)cc1	ELG1 DNA repair 16µM
Cc1ccc(CSc2nccc(-c3c(C)nc4ccccn34)n2)cc1	ELG1 DNA repair 15µM
Cc1ccc(C=NNC(=O)c2cc(-c3cccnc3)nc3ccccc23)o1	none (no result: Sfp inh, Coupling enz)
FC(F)(F)c1cc(-c2ccccc2)nc(-n2cc(Cl)cn2)n1	none
C[C@@H]1COC(=O)O1	none (no result: ELG1 DNA repair, Giardia kill)
CCOC(=O)c1cc(-c2ccc(OC)cc2)nc2c1c(C)nn2CCC(N)=S	ELG1 DNA repair 11.6µM
O=C(CSc1nccc(=O)[nH]1)N1N=C2/C(=C/c3ccco3)CCCC2C1c1ccco1 (stereo not given)	Sfp inh 10µM
Cc1ccc(NC(=S)NCCSc2ccc(Cl)cc2)cc1	none
CCC#CCOCC(=O)Nc1ccccc1	none (no result: ELG1 DNA repair, Giardia kill)
O=C(c1ccncc1)c1ccc(N2CCN(C3CC(=O)N(Cc4cccs4)C3=O)CC2)cc1 (stereo not given)	ELG1 DNA repair inconclusive

Source: PubChem
